Legend:
[1] = target: Tyrosine-protein kinase SYK (Homo sapiens) (UniProt P43405); conditions: at 10 µM
[2] = target: T1, Mitogen-activated protein kinase kinase kinase 7 (Homo sapiens) (UniProt O43318); conditions: at 1 µM
T1 sequence (whole entry): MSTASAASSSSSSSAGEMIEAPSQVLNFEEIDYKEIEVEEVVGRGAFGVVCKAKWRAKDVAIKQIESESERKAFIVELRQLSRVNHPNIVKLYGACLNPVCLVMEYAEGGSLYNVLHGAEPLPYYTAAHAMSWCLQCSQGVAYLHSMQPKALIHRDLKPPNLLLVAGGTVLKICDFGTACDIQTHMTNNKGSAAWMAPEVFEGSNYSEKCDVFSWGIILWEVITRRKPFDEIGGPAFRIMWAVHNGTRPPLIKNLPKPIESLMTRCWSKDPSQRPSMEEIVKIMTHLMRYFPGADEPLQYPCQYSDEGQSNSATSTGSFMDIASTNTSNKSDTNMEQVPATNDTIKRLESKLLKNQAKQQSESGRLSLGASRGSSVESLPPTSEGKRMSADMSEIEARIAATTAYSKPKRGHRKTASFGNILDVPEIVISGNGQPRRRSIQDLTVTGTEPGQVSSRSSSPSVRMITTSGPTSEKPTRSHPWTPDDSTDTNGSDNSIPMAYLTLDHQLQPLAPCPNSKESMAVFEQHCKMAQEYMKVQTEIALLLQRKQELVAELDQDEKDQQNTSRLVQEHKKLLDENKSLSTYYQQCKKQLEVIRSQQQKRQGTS

[3] = target: T1, Mitogen-activated protein kinase kinase kinase 7 (Homo sapiens); conditions: at 10 µM
[4] = target: T2, Serine/threonine-protein kinase TAO1 (Homo sapiens) (UniProt Q7L7X3); conditions: at 1 µM
T2 sequence (whole entry): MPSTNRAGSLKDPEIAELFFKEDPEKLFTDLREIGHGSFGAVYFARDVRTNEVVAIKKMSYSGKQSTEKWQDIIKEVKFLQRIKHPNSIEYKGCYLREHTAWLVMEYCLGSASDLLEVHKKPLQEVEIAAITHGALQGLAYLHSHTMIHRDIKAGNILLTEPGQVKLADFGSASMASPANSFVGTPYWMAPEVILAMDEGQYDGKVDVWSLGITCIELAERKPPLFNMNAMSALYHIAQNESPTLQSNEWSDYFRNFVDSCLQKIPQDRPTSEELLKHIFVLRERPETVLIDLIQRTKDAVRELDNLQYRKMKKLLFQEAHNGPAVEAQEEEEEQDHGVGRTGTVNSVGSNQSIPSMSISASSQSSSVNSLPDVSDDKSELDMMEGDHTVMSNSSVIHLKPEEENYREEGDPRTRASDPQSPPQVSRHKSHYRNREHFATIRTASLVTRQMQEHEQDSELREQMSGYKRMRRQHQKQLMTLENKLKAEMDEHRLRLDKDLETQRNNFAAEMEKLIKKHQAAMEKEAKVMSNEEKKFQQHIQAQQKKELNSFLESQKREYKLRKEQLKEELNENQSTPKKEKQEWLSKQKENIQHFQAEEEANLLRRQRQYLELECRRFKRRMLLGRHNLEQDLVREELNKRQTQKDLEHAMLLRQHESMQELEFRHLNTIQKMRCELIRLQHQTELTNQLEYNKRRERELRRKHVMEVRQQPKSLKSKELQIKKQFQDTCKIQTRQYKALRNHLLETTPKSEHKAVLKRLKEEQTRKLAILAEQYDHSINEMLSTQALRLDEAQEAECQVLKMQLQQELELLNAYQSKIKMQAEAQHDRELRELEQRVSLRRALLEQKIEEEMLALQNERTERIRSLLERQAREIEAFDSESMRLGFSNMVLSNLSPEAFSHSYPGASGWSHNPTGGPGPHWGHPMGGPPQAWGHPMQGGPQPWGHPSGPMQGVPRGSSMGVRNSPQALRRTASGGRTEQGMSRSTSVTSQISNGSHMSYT

[5] = target: T2, Serine/threonine-protein kinase TAO1 (Homo sapiens); conditions: at 10 µM
[6] = target: T3, Serine/threonine-protein kinase TAO2 (Homo sapiens) (UniProt Q9UL54); conditions: at 1 µM
T3 sequence (whole entry): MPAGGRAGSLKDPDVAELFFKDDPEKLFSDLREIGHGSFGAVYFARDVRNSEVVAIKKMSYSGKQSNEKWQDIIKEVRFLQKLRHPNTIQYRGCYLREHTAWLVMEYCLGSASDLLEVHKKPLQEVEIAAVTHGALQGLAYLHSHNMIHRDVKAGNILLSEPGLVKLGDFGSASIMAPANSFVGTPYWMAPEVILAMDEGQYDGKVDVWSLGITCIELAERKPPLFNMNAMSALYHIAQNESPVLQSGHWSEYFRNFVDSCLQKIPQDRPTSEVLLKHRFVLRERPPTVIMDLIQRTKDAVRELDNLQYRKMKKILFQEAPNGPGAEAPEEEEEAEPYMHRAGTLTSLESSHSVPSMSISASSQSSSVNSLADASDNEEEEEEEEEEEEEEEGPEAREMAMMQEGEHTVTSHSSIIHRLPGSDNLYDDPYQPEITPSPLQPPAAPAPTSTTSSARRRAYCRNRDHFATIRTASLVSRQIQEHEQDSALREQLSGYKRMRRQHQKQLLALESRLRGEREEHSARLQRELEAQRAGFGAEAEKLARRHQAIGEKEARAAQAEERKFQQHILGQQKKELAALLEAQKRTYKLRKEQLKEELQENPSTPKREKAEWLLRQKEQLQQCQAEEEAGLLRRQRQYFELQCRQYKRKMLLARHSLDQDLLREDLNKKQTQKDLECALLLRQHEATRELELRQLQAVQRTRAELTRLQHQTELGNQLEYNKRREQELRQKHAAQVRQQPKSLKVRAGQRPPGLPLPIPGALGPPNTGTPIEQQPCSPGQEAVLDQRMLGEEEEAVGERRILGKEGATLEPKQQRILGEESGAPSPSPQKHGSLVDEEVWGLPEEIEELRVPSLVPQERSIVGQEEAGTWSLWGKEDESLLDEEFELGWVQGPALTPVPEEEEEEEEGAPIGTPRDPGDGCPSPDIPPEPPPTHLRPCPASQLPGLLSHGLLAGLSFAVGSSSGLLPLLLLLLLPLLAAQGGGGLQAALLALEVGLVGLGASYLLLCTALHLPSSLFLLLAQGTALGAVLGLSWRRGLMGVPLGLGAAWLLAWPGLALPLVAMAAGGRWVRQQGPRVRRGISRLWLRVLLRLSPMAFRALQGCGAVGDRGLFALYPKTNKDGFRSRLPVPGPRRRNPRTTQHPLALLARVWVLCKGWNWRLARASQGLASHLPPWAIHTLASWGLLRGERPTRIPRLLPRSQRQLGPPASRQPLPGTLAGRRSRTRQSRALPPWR

[7] = target: T3, Serine/threonine-protein kinase TAO2 (Homo sapiens); conditions: at 10 µM
[8] = target: T4, Serine/threonine-protein kinase TAO3 (Homo sapiens) (UniProt Q9H2K8); conditions: at 1 µM
T4 sequence (whole entry): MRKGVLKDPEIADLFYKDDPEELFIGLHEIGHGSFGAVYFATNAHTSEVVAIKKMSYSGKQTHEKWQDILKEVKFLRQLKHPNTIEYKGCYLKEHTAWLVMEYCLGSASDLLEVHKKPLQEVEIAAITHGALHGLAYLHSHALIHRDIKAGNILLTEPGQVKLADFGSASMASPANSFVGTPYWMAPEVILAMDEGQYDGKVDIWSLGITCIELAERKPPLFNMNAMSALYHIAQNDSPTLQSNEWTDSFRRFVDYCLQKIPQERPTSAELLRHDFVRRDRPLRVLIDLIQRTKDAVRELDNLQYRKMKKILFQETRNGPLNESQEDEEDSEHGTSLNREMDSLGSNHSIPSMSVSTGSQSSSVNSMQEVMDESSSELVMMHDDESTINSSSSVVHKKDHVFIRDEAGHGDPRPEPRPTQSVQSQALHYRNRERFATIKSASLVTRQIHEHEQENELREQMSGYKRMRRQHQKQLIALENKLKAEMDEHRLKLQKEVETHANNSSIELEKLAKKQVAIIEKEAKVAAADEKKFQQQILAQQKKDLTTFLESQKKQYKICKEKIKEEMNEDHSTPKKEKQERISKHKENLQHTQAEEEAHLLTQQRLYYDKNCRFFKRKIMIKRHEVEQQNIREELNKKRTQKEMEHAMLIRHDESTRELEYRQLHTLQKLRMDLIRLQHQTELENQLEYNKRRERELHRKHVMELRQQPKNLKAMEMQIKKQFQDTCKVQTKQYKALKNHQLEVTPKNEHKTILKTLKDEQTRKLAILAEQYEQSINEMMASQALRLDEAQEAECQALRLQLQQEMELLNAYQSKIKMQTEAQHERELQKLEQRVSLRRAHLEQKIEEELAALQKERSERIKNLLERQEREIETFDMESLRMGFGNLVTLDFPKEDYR

[9] = target: T4, Serine/threonine-protein kinase TAO3 (Homo sapiens); conditions: at 10 µM
[10] = target: T5, Serine/threonine-protein kinase TBK1 (Homo sapiens) (UniProt Q9UHD2); conditions: at 1 µM
T5 sequence (whole entry): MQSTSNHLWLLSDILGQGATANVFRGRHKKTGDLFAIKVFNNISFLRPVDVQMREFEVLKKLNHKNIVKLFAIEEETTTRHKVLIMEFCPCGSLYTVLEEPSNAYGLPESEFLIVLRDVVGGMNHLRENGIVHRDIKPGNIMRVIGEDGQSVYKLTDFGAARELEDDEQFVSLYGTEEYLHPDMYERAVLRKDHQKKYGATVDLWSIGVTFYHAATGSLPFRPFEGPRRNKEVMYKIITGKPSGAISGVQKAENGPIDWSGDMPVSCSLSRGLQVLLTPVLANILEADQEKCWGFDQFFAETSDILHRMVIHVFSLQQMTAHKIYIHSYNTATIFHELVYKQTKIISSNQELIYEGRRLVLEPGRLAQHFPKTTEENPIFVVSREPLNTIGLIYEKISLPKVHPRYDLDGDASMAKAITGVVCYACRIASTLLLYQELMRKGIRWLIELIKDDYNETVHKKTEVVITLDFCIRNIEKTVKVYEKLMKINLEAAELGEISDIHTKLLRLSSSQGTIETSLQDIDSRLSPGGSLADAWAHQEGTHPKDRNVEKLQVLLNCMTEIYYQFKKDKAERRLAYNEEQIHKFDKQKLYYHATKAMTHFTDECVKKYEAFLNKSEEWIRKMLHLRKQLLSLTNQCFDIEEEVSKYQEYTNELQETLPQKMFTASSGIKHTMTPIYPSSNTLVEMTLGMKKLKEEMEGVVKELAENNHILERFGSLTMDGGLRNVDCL

| Compound | residual activity [1] [%] | residual activity [2] [%] | residual activity [3] [%] | residual activity [4] [%] | residual activity [5] [%] | residual activity [6] [%] | residual activity [7] [%] | residual activity [8] [%] | residual activity [9] [%] | residual activity [10] [%] |
| --- | --- | --- | --- | --- | --- | --- | --- | --- | --- | --- |
| Nc1n[nH]c2nnc(-c3c(-c4ccccc4)nn4ccccc34)cc12 | 110 | 90 | 77 | 87 | 56 | 90 | 50 | 87 | 40 | 75 |
| O=C1Nc2cc(Br)ccc2/C1=C1/Nc2ccccc2/C1=N\O | 37 | 89 | 81 | 68 | 58 | 75 | 91 | 68 | 82 | 8 |
| CCN(CC)C(=O)c1ccc(Nc2nc(OCC3CCCCC3)c3nc[nH]c3n2)cc1 | 13 | 47 | 7 | 52 | 10 | 51 | 6 | 70 | 16 | 15 |
| CO[C@H]1[C@@H](OC)C[C@H](C)[C@@H](OC)C2=CC(=O)C=C(NC(=O)/C(C)=C/C=C/[C@H](OC)[C@@H](OC(N)=O)/C(C)=C/[C@@H]1C)C2=O | 87 | 96 | 94 | 98 | 89 | 99 | 93 | 107 | 95 | 77 |
| COc1cccc(-c2cc(=O)c3ccccc3o2)c1N | 113 | 101 | 98 | 99 | 85 | 112 | 92 | 95 | 87 | 97 |
| CN(C)c1ccc(/C=C2\C(=O)Nc3ccccc32)cc1 | 91 | 100 | 81 | 113 | 90 | 99 | 89 | 100 | 91 | 81 |
| CCOc1cc2ncnc(Nc3cccc(Br)c3)c2cc1OCC | 58 | 95 | 83 | 86 | 73 | 101 | 84 | 100 | 81 | 70 |
| COc1ccc(C(=O)Nc2sc3c(c2C(N)=O)CCCC3)cc1OC | 89 | 86 | 86 | 97 | 86 | 92 | 83 | 91 | 93 | 72 |
| O=c1c2ccccc2[nH]c(=S)n1CCN1CCC(=C(c2ccc(F)cc2)c2ccc(F)cc2)CC1 | 68 | 97 | 83 | 109 | 88 | 107 | 79 | 109 | 86 | 91 |
| CC(C)n1cnc2/c(=N/c3cccc(Cl)c3)nc(NCCO)[nH]c21 | 56 | 77 | 24 | 87 | 59 | 70 | 63 | 93 | 54 | 57 |
| CO[C@H]1C[C@@H]2CC[C@@H](C)[C@@](O)(O2)C(=O)C(=O)N2CCCC[C@H]2C(=O)O[C@H]([C@H](C)C[C@@H]2CC[C@@H](O)[C@H](OC)C2)CC(=O)[C@H](C)/C=C(\C)[C@@H](O)[C@@H](OC)C(=O)[C@H](C)C[C@H](C)/C=C/C=C/C=C/1C | 78 | 89 | 82 | 102 | 87 | 99 | 96 | 97 | 85 | 63 |
| Nc1ccc2ncnc(NCCc3ccc(Oc4ccccc4)cc3)c2c1 | 78 | 92 | 72 | 103 | 88 | 90 | 91 | 110 | 92 | 94 |
| O=c1cc(-c2cccc3c2Sc2ccccc2S3)oc(N2CCOCC2)c1 | 90 | 101 | 89 | 107 | 80 | 93 | 90 | 94 | 82 | 99 |
| Nc1cccc(-c2cc3c(Oc4cccc(O)c4)ncnc3[nH]2)c1 | 3 | 48 | 8 | 82 | 39 | 78 | 26 | 84 | 37 | 70 |
| COc1ccc(S(=O)(=O)N(CCO)c2ccccc2CN(C)C/C=C/c2ccc(Cl)cc2)cc1 | 69 | 93 | 82 | 97 | 83 | 105 | 88 | 86 | 84 | 73 |
| N#C/C(=C(\N)Sc1ccc(N)cc1)c1ccccc1C(F)(F)F | 78 | 101 | 85 | 89 | 99 | 102 | 104 | 99 | 91 | 31 |
| Oc1ccc(Nc2nc(-c3ccc(Cl)cc3)cs2)cc1 | 114 | 112 | 98 | 106 | 85 | 118 | 89 | 99 | 95 | 114 |

From ChEMBL document CHEMBL2218924, “A broad activity screen in support of a chemogenomic map for kinase signalling research and drug discovery” (Biochem J, 2013)
